Laboratory results reported in ChEMBL document CHEMBL1157539, “Thousands of chemical starting points for antimalarial lead identification” (Nature, 2010).

Columns and labels:
Format in all cases: functional
[1] = tested on: Plasmodium falciparum; assay: GSK_TCMDC: Inhibition of Plasmodium falciparum 3D7 in whole red blood cells, using parasite LDH activity as an index of growth. Test compounds present at 2uM
[2] = tested on: Plasmodium falciparum; assay: GSK_TCMDC: Inhibition of Plasmodium falciparum Dd2 in whole red blood cells, using parasite LDH activity as an index of growth. Test compounds present at 2uM
[3] = tested on: HepG2; assay: GSK_TCMDC: Percent inhibition of human HepG2 cell line. Test compounds present at 10uM.

SMILES	Inhibition [1] [%]	Inhibition [2] [%]	Inhibition [3] [%]
Cc1ccc(S(C)(=O)=O)cc1/C=C/C(=O)O	96	1	0
Cc1cc(OCCCN2CCCCC2)ccc1NC(=O)COc1ccc(Cl)cc1C(=O)c1cc(C#N)cc(C(F)(F)F)c1	87	7	23
CN1CCCN(Cc2ccc(-c3ccc(NC(=O)c4ccc(Cl)cc4)cc3)cc2)CC1.O=C(O)C(F)(F)F	96	67	58
COc1ccc(Cc2c(C)nc3nc(N)nc(N)c3c2C)cc1.Cl	93	2	61
COc1ccc(C=NNc2cc(C)nc3ccc(OC)cc23)c(OC)c1	100	95	23
CCN(CC)CCN(Cc1ccc(-c2ccc(C(F)(F)F)cc2)cc1)C(=O)Cn1c(CCc2ccc(F)c(F)c2)nc(=O)c2ccccc21.O=C(O)C(O)C(O)C(=O)O	99	62	31
COc1cccc(-c2cc(C(F)(F)F)n3ncc(C(=O)Nc4cc(C)ccc4O)c3n2)c1	98	99	0
Cc1cc(N2Cc3ccccc3C2)nc(Nc2cccc(C#N)c2)n1	100	97	6
CC(=O)N1N=C(c2[nH]c3ccc(Br)cc3c2C)OC1c1ccccc1 (stereo not drawn)	86	68	8
Cl.Clc1ccc(OCc2ccccc2)c(Cc2ccc(-c3nc4cnccc4[nH]3)o2)c1	99	6	2
CC(=O)c1ccccc1OCCSc1nnc(Cc2cccs2)n1C1CCCCC1	87	1	19
